Compounds without any hit were thinned out: in the full panel of roughly 83,000, 20% have a hit.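 The test compound was applied at a single concentration to cells in 96-well plates for 48 hours, and percent growth was recorded.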 Active and inactive are the calls of the source. How the source made its calls: active means growth percent below 10; inactive means the rest.
Experiments:
Assay in all cases: NCI-60 one-dose screen, 48 h (100 = growth as untreated, 0 = no growth, -100 = all killed)
Details in all cases: 10 µM unless noted
[1] = tested on: NCI-H23 lung
[2] = tested on: NCI-H226 lung
[3] = tested on: NCI-H322M lung
[4] = tested on: HOP-62 NSCLC
[5] = tested on: NCI-H460 lung
[6] = tested on: HOP-92 NSCLC
[7] = tested on: NCI-H522 lung
[8] = tested on: A549/ATCC NSCLC
[9] = tested on: 786-0 renal
[10] = tested on: COLO 205 colon
[11] = tested on: DU-145 prostate
[12] = tested on: K-562 leukemia
[13] = tested on: MALME-3M melanoma
[14] = tested on: MDA-MB-231 breast
[15] = tested on: RXF 393 renal
[16] = tested on: SF-268 CNS
[17] = tested on: SF-295 CNS
[18] = tested on: SF-539 CNS
[19] = tested on: UACC-257 melanoma
[20] = tested on: M14 melanoma

Measured: growth

CCCCCCCCCCCCCCCCCCOc1ccc(CC(=O)OCC[N+]2(C)CCCCC2)cc1
inactive: [1] 86.7% | [2] 101% | [3] 96.4% | [4] 101% | [5] 101% | [6] 97.8% | [7] 89.2% | [8] 88.9% | [9] 92.8% | [10] 103% | [11] 107% | [12] 83.9% | [13] 98.8% | [14] 100% | [15] 102% | [16] 100% | [17] 110% | [18] 99.4% | [19] 96% | [20] 99.8%

Cc1nc2ccccc2n1CC1C(=O)NC(=O)NC1=O
inactive: [1] 102% | [2] 114% | [3] 95.5% | [4] 105% | [5] 111% | [6] 97.8% | [7] 94.4% | [8] 96.4% | [9] 103% | [10] 115% | [11] 117% | [12] 94.8% | [13] 106% | [14] 114% | [15] 123% | [16] 106% | [17] 102% | [18] 100% | [19] 101% | [20] 110%

Oc1ccc(C#CCOc2ccccc2)cc1CNCCN(Cc1ccccn1)Cc1ccccn1
inactive: [1] 16.7% | [3] 13.6% | [4] 13.3% | [6] 42.5% | [10] 13% | [11] 28.6% | [13] 25.2% | [14] 47% | [15] 16% | [16] 13% | [18] 11.3% | [19] 15.4%
active: [2] 8.23% | [5] 5.58% | [7] 9.5% | [8] 8.12% | [9] 5.55% | [12] 8.65% | [17] 4.52% | [20] 6.22%

COc1cccc(-c2nc(-c3ccc(NC(=O)OC(C)C)cc3)[nH]c2-c2ccnc(Br)c2)c1
inactive: [1] 15.7% | [2] 31.2% | [3] 35.4% | [4] 22.7% | [5] 16.7% | [6] 40.7% | [7] 26.8% | [8] 29% | [10] 25.7% | [11] 36% | [13] 21.8% | [14] 37.3% | [16] 40.5% | [18] 10.5% | [19] 45.3% | [20] 29.9%
active: [9] 0.518% | [12] 6.01% | [15] -33.9% | [17] -35.6%

c1cc2nc(-c3cn[nH]c3)c3c(c2cc1-c1cn[nH]c1)C1CCC3C1 (stereo not given)
inactive: [1] 53% | [2] 39.5% | [3] 75% | [4] 47.8% | [5] 54% | [6] 28% | [7] 75.1% | [8] 74% | [9] 81.5% | [10] 90.5% | [11] 81.4% | [12] 65% | [13] 61.4% | [14] 53% | [15] 15.3% | [16] 77% | [17] 57.8% | [18] 66.7% | [19] 83.9% | [20] 69.3%

COc1cc(OCc2cccc(-c3ccc(C(O)c4nccs4)cc3)c2C)cc(OC)c1CNCCNC(C)=O (stereo not given)
inactive: [1] 98.1% | [2] 96.2% | [3] 99.1% | [4] 108% | [5] 101% | [6] 81.8% | [7] 101% | [8] 96.3% | [9] 102% | [10] 104% | [11] 111% | [12] 77.2% | [13] 86% | [14] 101% | [15] 107% | [16] 97.5% | [17] 103% | [18] 101% | [19] 99% | [20] 99.6%

COc1c(B(O)O)cc(F)cc1-c1nc2ccc3[nH]ncc3c2c2c1CCCC2
inactive: [3] 14.2% | [4] 16.1% | [6] 19.7% | [7] 13.1% | [8] 15% | [11] 11.1% | [12] 30.5% | [13] 20.3% | [14] 22% | [17] 10.8% | [19] 20.1% | [20] 28.3%
active: [1] 0.235% | [2] 8.89% | [5] 5.46% | [9] 1.01% | [10] -3.77% | [15] -34.5% | [16] 9.38% | [18] -13.4%

CCCCCCn1c(-c2ccc(C(=O)O/N=C(\N)c3ccc(OC)cc3)cc2)nc(-c2ccccc2)c1-c1ccccc1
inactive: [2] 62.6% | [3] 69.4% | [4] 26.4% | [19] 48.3% | [20] 40.9%
active: [1] -63.9% | [5] -10.3% | [6] -63% | [7] -59% | [8] -33.9% | [9] -66.8% | [10] -14% | [11] -73.6% | [12] -35.3% | [13] -18.2% | [14] -24% | [15] -59.6% | [16] 3.04% | [17] 1.78% | [18] -84.1%

Cc1cccc2c(=O)c3c(sc12)c(NCc1ccccc1)nc1ccccc13
inactive: [1] 84.5% | [2] 76.3% | [3] 89.9% | [4] 87.5% | [5] 54.8% | [6] 111% | [7] 81.6% | [8] 92% | [9] 100% | [10] 87.2% | [11] 102% | [12] 101% | [13] 110% | [14] 89.4% | [15] 107% | [16] 107% | [17] 98.9% | [18] 102% | [19] 104% | [20] 103%

Cc1cccc2c3c(sc12)C(c1ccc(F)cc1)C(C#N)=C(N)O3 (stereo not given)
inactive: [1] 21.3% | [2] 26.1% | [3] 46.4% | [4] 33.2% | [6] 68.4% | [7] 13.6% | [8] 22.1% | [9] 16.7% | [13] 73.8% | [14] 26.9% | [15] 38.7% | [16] 27.8% | [19] 68.2% | [20] 10.4%
active: [5] 3.07% | [10] -37.3% | [11] 7.98% | [12] 8.65% | [17] 5.18% | [18] -15.3%

CCc1nnc(NC(=O)c2nnn(-c3ccccc3)c2-c2ccco2)s1
inactive: [1] 91.7% | [2] 90.9% | [3] 94.2% | [4] 92.9% | [5] 83.7% | [6] 91.3% | [7] 90.9% | [8] 96.9% | [9] 105% | [10] 109% | [11] 101% | [12] 71.8% | [13] 98.9% | [14] 92.9% | [15] 100% | [16] 107% | [17] 87.2% | [18] 99.7% | [19] 102% | [20] 98.4%

CCCCN(C)N=Nc1ccc(C(N)=O)cc1
inactive: [1] 102% | [2] 124% | [3] 105% | [4] 122% | [5] 104% | [6] 103% | [7] 109% | [8] 97.3% | [9] 106% | [10] 110% | [11] 113% | [12] 116% | [13] 111% | [14] 106% | [15] 150% | [16] 108% | [17] 101% | [18] 107% | [19] 105% | [20] 102%

O=C(/C=C/c1sc(Cl)nc1Cl)c1ccccc1
inactive: [1] 95.2% | [2] 99.7% | [3] 95% | [4] 101% | [5] 102% | [6] 94.3% | [7] 93% | [8] 99.9% | [9] 97% | [10] 87.4% | [11] 99.1% | [12] 10.8% | [13] 95.7% | [14] 98.7% | [15] 99.7% | [16] 104% | [17] 102% | [18] 72.3% | [19] 94.9% | [20] 79.8%

CC(C)(C)NC(=O)C(OC(=O)c1cccc(Cl)c1)c1ccc(Cl)cc1 (stereo not given)
inactive: [1] 101% | [2] 94.9% | [3] 98% | [4] 80.9% | [5] 106% | [6] 93.8% | [7] 71.1% | [8] 90.9% | [9] 99.2% | [10] 103% | [11] 103% | [12] 92.5% | [13] 103% | [14] 112% | [15] 111% | [16] 100% | [17] 98.1% | [18] 95.1% | [19] 97.1% | [20] 94.1%

COc1cc(C(=O)N/N=C/c2cc3cc(OCc4ccccc4)ccc3nc2OC)cc(OC)c1OC
inactive: [1] 90.2% | [2] 78.4% | [3] 98% | [4] 83% | [5] 78.7% | [6] 66.7% | [7] 70.2% | [8] 82.2% | [9] 85.5% | [10] 102% | [11] 102% | [12] 74.6% | [13] 110% | [14] 94.7% | [15] 79.6% | [16] 79.7% | [17] 98.4% | [18] 85.8% | [19] 79.2% | [20] 83.4%

CC(C)c1cc(C(C)C)c(S(=O)(=O)Oc2ccc(NC(=O)c3ccc(Cl)cc3)cc2)c(C(C)C)c1
active: [7] 7.91%
inactive: [1] 15.2% | [2] 51.6% | [3] 60.4% | [4] 57.9% | [5] 13.4% | [6] 19.1% | [8] 27.5% | [9] 33.8% | [10] 32.7% | [11] 43.7% | [12] 16.4% | [13] 53.8% | [14] 52.1% | [15] 51.4% | [16] 50.6% | [17] 11.4% | [18] 73.6% | [19] 24.7% | [20] 36.2%

From PubChem BioAssay (NCI)
